Assay outcomes from PubChem.
This is a sample that favours compounds with a hit; in the whole collection about 4.1% have one here.
FAS TE block: FAS thioesterase (human) inhibition; 0.67% of 360,000 active; inhibition, % at 15 µM; AID 602261; recombinant FAS-TE, OMFH fluorogenic substrate, fluorescence endpoint;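 active = compounds whose normalised, plate-corrected inhibition of enzyme fluorescence in the single-dose primary screen is 50% or more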;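 also: 0% = DMSO with enzyme and 100% = substrate without enzyme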
NR3A LBD binder: modulators (binders) of human NR3A ligand-binding domain; 2.5% of 340,000 active; NR3A LBD differential scanning fluorimetry, Tm shift; 0% = protein alone, 100% = glycine-bound protein; Tm shift relative to glycine control, % at 25 µM;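 active = melting temperature shift of at least 10% of the positive control shift, at one fixed dose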
MIN6 prolif-1: inducers of beta-cell replication in MIN6 cells | proliferation, % at 10 µM | 0.29% of 330,000 active | MIN6 cells proliferation, ATPlite luminescence, 48 h; cells starved in 0.2% serum; 100% = growth in 10% serum;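 active = compounds whose signal lies at least 3.5 SD above the mean of all wells on their plate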;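 also: 0% = DMSO-treated cells in low-serum medium and 100% = 10% serum control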
p-CIP stab down: lowers stability of the mouse p/CIP coactivator protein | Q05BA5 | F442A p/CIP-EGFP cells, EGFP fluorescence, 16 h | decrease of EGFP signal, % at 10 µM | 0.01% of 290,000 active;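 active = EGFP signal decrease of at least 30% at 10 µM or well 3 SD below plate mean, unless failing retest; inactive = the rest, including hits failing retest or dose response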
MPTP inh: blocks calcium-induced mitochondrial swelling | isolated mouse mitochondria, Ca2+ swelling absorbance, 30 min | inhibition, % at 10 µM | 1.4% of 360,000 active;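 active = inhibition of 50% or more, scaled per plate between neutral and stimulator controls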;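 also: 0% = DMSO wells given calcium and 100% = 1 mM EGTA wells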
MIN6 prolif-2: MIN6 beta-cell replication induction, confirmed; shares compounds with MIN6 prolif-1; MIN6 beta-cell proliferation, ATPlite luminescence, 48 h; cells kept in 0.2% serum; scaled between 0.2% and 10% serum; proliferation increase, % at 50 µM; 920 tested, under 10 active; AID 463095;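 active = proliferation increase above 40% at any of the four tested concentrations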
FAS-TE conf: FAS thioesterase (human) inhibition, confirmation | recombinant FAS-TE, OMFH fluorogenic substrate, fluorescence | 45% of 2,300 active | AID 624325 | inhibition, % at 15 µM | shares compounds with FAS TE block;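 active = compounds inhibiting the enzyme by at least 50% at 15 µM in any one of the replicates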;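 also: 0% = enzyme with DMSO only and 100% = wells lacking enzyme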
Active calls of the source: *; . = not tested or not shown.

SMILES	FAS TE block	NR3A LBD binder	MIN6 prolif-1	p-CIP stab down	MPTP inh	FAS-TE conf	others
COC(=O)C1=C(c2cccc(C#N)c2)C[C@@H]2CC[C@H]1N2C(=O)N1CCC(O)CC1	-12	0	-2	.	1	.
O=c1[nH]c2ccccc2n1C1CCN(Cc2ccc(-c3nc4ccccc4nc3-c3ccccc3)cc2)CC1	61*	.	.	.	21	3
S=C(c1ccc(Cl)cc1)N1CCOCC1	-6	1	-1	-4	0	.
O=C(Nc1nc(-c2ccccc2)c(-c2ccccc2)s1)c1ccc(S(=O)(=O)N(CCCl)CCCl)cc1	34	-11	0	-12	4	.
C[n+]1c(-c2ccccc2)sc2ccccc21	-7	1	-5	-2	0	.
Cc1ccc2nc(-c3ccc(CN4CCC(n5c(=O)[nH]c6ccccc65)CC4)cc3)c(-c3ccccc3)nc2c1	72*	.	.	.	5	12
O=S(=O)(c1cc(Cl)cc(Cl)c1)N1Cc2cc(-c3ccccc3)ccc2-n2nncc2C1	86*	.	.	.	2	10
CC(=O)c1cn(CC(=O)NCCc2c[nH]c3ccccc23)c2ccccc12	7	-3	1	-9	0	.
COc1cccc(C(c2nnnn2-c2c(C)cccc2C)N2CCC(n3c(=O)[nH]c4ccccc43)CC2)c1OC (stereo not drawn)	82*	.	.	.	-1	4
CCOc1ccc2oc(C(=O)NN3C(C)CCCC3C)c(C)c2c1 (stereo not drawn)	1	0	-2	4	0	.
COC(=O)C1=C(c2cccc3c2S(=O)(=O)c2ccccc2-3)C[C@@H]2CC[C@H]1N2C(=O)N1CCc2cc(OC)c(OC)cc2C1	68*	-1	1	.	1	31
COc1ccc(OC)c(-n2c(O)c(C=NCCN3CCNCC3)c(=O)[nH]c2=S)c1	-6	-1	1	0	1	.
CCN(CC)CCO	2	0	6	.	-1	.
CC/C(=N\NC(=O)c1ccccc1Cl)c1c(O)n(C2CCCCC2)c(=O)[nH]c1=O	12	-7	0	-7	0	.
COc1ccc(-n2nnnc2C(c2ccccc2OC(F)(F)F)N2CCC3(CC2)C(=O)NCN3c2ccccc2)cc1 (stereo not drawn)	60*	.	.	.	5	31
C=CCn1c(O)c(C(CC)=NC2CC2)c(=O)[nH]c1=O	-9	0	-1	2	0	.
COc1cccc(C(c2nnnn2Cc2ccccc2)N2CCC3(CC2)C(=O)NCN3c2ccccc2)c1OC (stereo not drawn)	26	.	.	.	2	.
O=C1N[C@@H](Cc2ccccc2)C(=O)N2[C@H]1C[C@H]1c3ccccc3N(OOSc3ccccc3)[C@H]12	-4	0	-5	.	0	.
COc1ccc([N+](=O)[O-])cc1N=Cc1c(O)n(CCc2ccccc2)c(=O)n(C(C)C)c1=O	72*	-3	2	-62	4	-3
Cc1cnc(-n2c(=S)[nH]c3ccccc3c2=O)s1	-2	-2	6	.	0	.
O=C1C=CC(=O)C2C1C1(Cl)C(Cl)=C(Cl)C2(Cl)C1(Cl)Cl (stereo not drawn)	60*	-7	.	.	2	57*
C[C@]12C[C@@H](O)[C@H](O)CC1=CCC1C2CC[C@]2(C)C(=O)CCC12 (stereo partly drawn)	-7	5	-3	.	0	.
CN1CCc2nc(SCc3ccccc3Br)c(C#N)cc2C1	54*	-1	-5	-14	-2	45*
CCN1CCC(O)(c2ccccc2)C(C(=O)c2ccccc2)C1 (stereo not drawn)	-5	-3	-6	.	-4	.
COc1ccc(C(c2nnnn2-c2ccc3c(c2)OCCO3)N2CCC(n3c(=O)[nH]c4ccccc43)CC2)cc1 (stereo not drawn)	54*	.	.	.	-3	15
SMILES	FAS TE block	NR3A LBD binder	MIN6 prolif-1	p-CIP stab down	MPTP inh	FAS-TE conf	others
COc1ccc(C(c2nnnn2-c2ccc(OC)cc2)N2CCC3(CC2)C(=O)NCN3c2ccccc2)cc1 (stereo not drawn)	52*	.	.	.	-2	24
NC(Cc1ccc(Cl)cc1)c1csc(Nc2ccccn2)n1 (stereo not drawn)	-2	.	.	.	2	.
Cc1cccc(C)c1-n1nnnc1C(CCc1ccccc1)N1CCC(n2c(=O)[nH]c3ccccc32)CC1 (stereo not drawn)	54*	.	.	.	0	12
O=c1[nH]c2ccccc2n1C1CCN(C(CCc2ccccc2)c2nnnn2-c2ccc3c(c2)OCCO3)CC1 (stereo not drawn)	89*	.	.	.	-2	17
O=c1[nH]c2ccccc2n1C1CCN(Cc2ccc(-c3nc4ccc(F)cc4nc3-c3ccccc3)cc2)CC1	63*	.	.	.	2	10
CC(=NCc1ccco1)c1c(O)n(-c2ccccc2C)c(=O)[nH]c1=O	-3	-2	-1	1	0	.
O=c1[nH]c2ccccc2n1C1CCN(C(c2ccnc3ccccc23)c2nnnn2-c2ccc3c(c2)OCCO3)CC1 (stereo not drawn)	17	.	.	.	-2	.
COc1ccc(-n2nnnc2C(c2ccccc2OC(F)(F)F)N2CCC(n3c(=O)[nH]c4ccccc43)CC2)cc1 (stereo not drawn)	60*	.	.	.	1	2
COc1ccc2nc(-c3ccc(CN4CCC(n5c(=O)[nH]c6ccccc65)CC4)cc3)c(-c3ccccc3)nc2c1	76*	.	.	.	4	11
COC(=O)C1=C(c2ccc(OCc3ccccc3)cc2)C[C@@H]2CC[C@H]1N2C(=O)NCCCCc1ccccc1	28	.	.	.	1	.
S=C(NCCc1ccccc1)N1Cc2cc(Br)ccc2-n2nncc2C1	62*	.	.	.	2	25*
CCCC1(CCC)C(=O)NC(=Nc2ccccc2)NC1=O	-10	-1	-3	-4	2	.
O=c1[nH]c2ccccc2n1CCCN1CCC(n2c(=O)[nH]c3cc(Cl)ccc32)CC1	3	0	-2	-3	0	.
Cc1cccc(CSc2nc3c(cc2C#N)CN(C)CC3)c1	-5	-6	-4	-8	-1	.
O=C1NCN(c2ccccc2)C12CCN(C(c1ccccc1OC(F)(F)F)c1nnnn1-c1ccc3c(c1)OCCO3)CC2 (stereo not drawn)	82*	.	.	.	2	30
CC/C(=N\NC(=O)c1ccccc1)c1c(O)n(C2CCCCC2)c(=O)[nH]c1=O	13	-2	12*	11	2	.	MIN6 prolif-2=-5
